Laboratory results reported in PubChem BioAssay (NCI).
About 83,000 compounds went through this panel and 20% of them were active in at least one assay; those are over-represented in the sample as a whole.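 The endpoint reported here, percent growth, reads 100 for growth as untreated, 0 for no net growth and -100 for all cells dead.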 Calls of active or inactive are those of the source. The calls were made as follows: active = growth percent below 10; inactive = the rest.

Legend:
Assay in all cases: NCI-60 one-dose screen, 48 h (100 = growth as untreated, 0 = no growth, -100 = all killed)
Conditions in all cases: 10 µM unless noted
[1] = test system: SK-MEL-2 melanoma
[2] = test system: EKVX NSCLC
[3] = test system: SN12C renal
[4] = test system: UO-31 renal
[5] = test system: TK-10 renal
[6] = test system: ACHN renal
[7] = test system: CAKI-1 renal
[8] = test system: A498 renal
[9] = test system: CCRF-CEM leukemia
[10] = test system: MOLT-4 leukemia
[11] = test system: SR leukemia
[12] = test system: RPMI-8226 leukemia
[13] = test system: OVCAR-8 ovarian
[14] = test system: OVCAR-5 ovarian
[15] = test system: OVCAR-4 ovarian
[16] = test system: SK-OV-3 ovarian
[17] = test system: IGROV1 ovarian
[18] = test system: OVCAR-3 ovarian
[19] = test system: HS 578T breast
[20] = test system: NCI/ADR-RES ovarian

Measured: growth

O=C(Nc1cccc(C(F)(F)F)c1)c1cc(-c2ccc(F)cc2F)ccc1O
inactive: [5] 12.6% | [9] 20.8% | [11] 24% | [13] 11.5% | [15] 12.4% | [17] 10.4%
active: [1] -12.6% | [2] 9.81% | [3] 2.11% | [4] -14.3% | [6] 5.71% | [7] -21% | [8] -38.5% | [10] 4.43% | [12] -10.3% | [14] 9.98% | [16] -0.0407% | [18] 9.88% | [19] -5.22% | [20] 4.03%

CCc1ccc(SC2c3ccc(N(CC)CC)cc3Oc3nc(N)c(C#N)c(N)c32)cc1 (centres undefined)
active: [1] -48.2% | [2] -54.8% | [3] -32.9% | [4] -98.8% | [5] -18% | [6] -53.7% | [7] -46.7% | [8] -8.49% | [9] -23.7% | [10] -8.26% | [11] -0.413% | [12] -29.6% | [13] 5.08% | [14] -84.2% | [15] 7.28% | [17] -78% | [18] -64.8% | [19] 9.11% | [20] 5.13%
inactive: [16] 17.8%

C#CCC#CCN1CCC[C@H]1C(=O)NCC(=O)OC
inactive: [1] 99.8% | [2] 98.4% | [3] 98.4% | [4] 98.5% | [5] 99.4% | [6] 101% | [7] 102% | [8] 129% | [9] 109% | [10] 107% | [11] 118% | [12] 113% | [13] 99.1% | [14] 107% | [15] 97.3% | [16] 101% | [17] 104% | [18] 114% | [19] 117% | [20] 96%

CS(=O)(=O)Nc1cc(-c2ccc3ncc(C#N)c(Nc4cccc(Cl)c4F)c3c2)cnc1Cl
inactive: [3] 16.1% | [6] 12.7% | [13] 10.6% | [14] 21.2% | [15] 19.1% | [20] 33.7%
active: [1] -71.3% | [2] -5.3% | [4] -16.1% | [5] -31% | [7] -5.21% | [8] -50.9% | [9] 2.5% | [10] -11.1% | [11] 1.4% | [12] -36.9% | [16] -18.2% | [17] -43.8% | [18] -12.8% | [19] -26.6%

O=C(CCn1c[n+](CC(=O)c2ccc(F)cc2)c2ccccc21)Nc1cccc2cccnc12
inactive: [1] 81.7% | [2] 89.5% | [3] 94% | [4] 88.9% | [5] 107% | [6] 95.7% | [7] 99.9% | [8] 130% | [9] 68.3% | [10] 65.2% | [11] 79.5% | [12] 35.1% | [13] 86.9% | [14] 79.6% | [15] 52.3% | [16] 88.2% | [17] 39.4% | [18] 55.4% | [20] 96.5%

CCN(CC)CCn1c2ccc(O)cc2c2sc3cc(OC)ccc3c(=O)c21
inactive: [1] 55.6% | [2] 43.5% | [3] 21.5% | [4] 26.8% | [5] 61.7% | [6] 12.4% | [7] 14.5% | [8] 73.3% | [9] 21.8% | [13] 19.3% | [14] 44.7% | [15] 28.2% | [16] 74.7% | [17] 19.2% | [18] 41.8% | [19] 63.6% | [20] 20.8%
active: [10] 5.44% | [11] -13.4% | [12] -13.1%

NC(N)=Nc1ccc(Oc2cccc(Nc3ccc(Br)c(C(F)(F)F)c3)c2)cc1
inactive: [1] 35.6% | [2] 25.5% | [4] 75.2% | [5] 54.9% | [6] 68.3% | [7] 39.8% | [13] 51.2% | [14] 40.3% | [15] 39.8% | [16] 67.4% | [18] 13.7% | [20] 93.7%
active: [3] -21.3% | [8] 0.698% | [9] 3.83% | [10] 9.79% | [11] -43.5% | [12] -44.1% | [17] 0.582% | [19] 9.28%

C#C[C@]1(O)CC[C@H]2[C@@H]3CC=C4c5sc(-c6cccc(O)c6)nc5CC[C@]4(C)[C@H]3CC[C@@]21C
active: [1] -24.6% | [2] 7.48% | [3] -48.6% | [4] -30.4% | [5] 2.76% | [6] -58.7% | [7] -19.9% | [8] -66.9% | [9] -31.8% | [10] -11.8% | [11] 4.31% | [12] -33% | [13] 9.55% | [14] -35% | [15] -47.4% | [16] -18.2% | [17] -3.36% | [18] -65.3% | [19] -37.7% | [20] -12.5%

COc1cc(Nc2c(C#N)cnn3cc(-c4cnn(CC(C)(C)O)c4)cc23)ccc1Cl
inactive: [1] 61.1% | [2] 43.4% | [3] 23.5% | [4] 11.6% | [5] 23.3% | [6] 18% | [9] 32.6% | [10] 36.7% | [11] 24.3% | [12] 40.2% | [13] 46.9% | [14] 43.8% | [15] 42.6% | [18] 57.6% | [19] 61.9% | [20] 46.5%
active: [7] 9.46% | [8] -24.4% | [16] 4.19% | [17] 4.87%

NC/C(=C/F)COc1ccc2nc(NCc3cccnc3)oc2c1
inactive: [1] 105% | [2] 68.5% | [3] 86.3% | [4] 62.1% | [5] 74.7% | [6] 100% | [7] 69.8% | [8] 50.5% | [9] 99.9% | [10] 106% | [11] 101% | [12] 120% | [13] 102% | [14] 113% | [15] 86.6% | [16] 110% | [17] 86.4% | [18] 122% | [19] 99.5% | [20] 111%

COc1ccc(NC(=O)CSc2nnc(-c3ccc4nc(-c5ccc(OC)c(OC)c5)[nH]c4c3)o2)cc1OC
inactive: [1] 103% | [2] 107% | [3] 100% | [4] 73.5% | [5] 117% | [6] 94.2% | [7] 94.7% | [8] 93.3% | [9] 86% | [10] 86.6% | [11] 104% | [12] 98.6% | [13] 101% | [14] 95.2% | [15] 106% | [16] 120% | [17] 91.3% | [18] 108% | [19] 97.5% | [20] 96.1%

NC(=O)c1cccc(C#CCNC[C@H]2C[C@@H](n3ccc4c(Cl)ncnc43)[C@H](O)[C@@H]2O)c1
inactive: [1] 104% | [2] 106% | [3] 99.5% | [4] 92.4% | [5] 97.3% | [6] 106% | [7] 94.4% | [8] 94.7% | [9] 102% | [10] 114% | [11] 112% | [12] 110% | [13] 101% | [14] 98.4% | [15] 111% | [16] 105% | [17] 101% | [18] 113% | [19] 101% | [20] 106%

Fc1ccc(-c2cc3nc(C(Cl)Cl)nc(-c4ccc(F)cc4)n3n2)cc1
active: [2] 7.26% | [6] -41.1% | [7] -18.3% | [8] -53.1% | [11] 3.96% | [12] 3.43% | [14] -14.3% | [15] -9.54% | [16] -29.2% | [18] -31.7% | [19] -1.86%
inactive: [1] 108% | [3] 49.2% | [4] 29.3% | [5] 13.2% | [9] 33.1% | [10] 12.4% | [13] 11.8% | [17] 31.4% | [20] 19.4%

Cc1ccc(NC(=O)c2ccc(CN3CCN(C)CC3)cc2)cc1Oc1ccc(-c2[nH]nc3ncnc(N)c23)cc1
inactive: [1] 103% | [2] 107% | [3] 96.4% | [4] 85.3% | [5] 110% | [6] 101% | [7] 92.5% | [8] 94.3% | [9] 59.5% | [10] 71.7% | [11] 80.2% | [12] 75.5% | [13] 99.5% | [14] 101% | [15] 99.1% | [16] 93.7% | [17] 90% | [18] 88.4% | [19] 82.8% | [20] 100%

Cc1cc(C)n(C(=O)c2sc(=S)n(-c3ccccc3)c2N=Nc2c(N)n[nH]c2N)n1
inactive: [1] 110% | [2] 102% | [3] 105% | [4] 84.8% | [5] 122% | [6] 102% | [7] 98.9% | [8] 92.8% | [9] 95.5% | [10] 105% | [11] 86.4% | [12] 108% | [13] 101% | [14] 101% | [15] 115% | [16] 109% | [17] 99.8% | [18] 119% | [19] 113% | [20] 115%
